Assay outcomes deposited in PubChem by National Center for Advancing Translational Sciences (NCATS).
Sampled rows, rich in hits. Any-hit rate of the full collection: about 8%.
Marburg entry inh = qHTS for inhibitors of binding or entry into cells for Marburg Virus | Marburg virus pseudotyped entry inhibition, cell reporter | Potency, µM (highest dose often 37.8 µM), usual class: inhibitors | 300,000 compounds, 1.8% hits | AID 540276, 2011; calls by dose curve; tested in HEK293 cells
HCV inh = qHTS Assay for Inhibitors of Hepatitis C Virus (HCV) | Huh7.5.1 HCVcc-Cre infection, luciferase reporter, 44 h | Potency, µM (highest dose often 41.8 µM), most hits filed as inhibitors | 340,000 compounds, 3.4% hits; active means well fitted inhibition curve with a large enough effect; inconclusive means small, poorly fitted or top-dose-only effect, or another doubt; inactive means no such curve, though single readings can be large or run the other way
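Seed cells (1,000/well) for 4 h; treat with compound and infect with HCVcc-Cre, moi about 0.5. Incubate 44 h, then detect luciferase activity.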
Lassa entry inh = qHTS for Inhibitors of binding or entry into cells for Lassa Virus; Lassa virus pseudotype entry inhibition, cell reporter; Potency, µM (top dose mostly 37.9 µM), usual class: inhibitors; 300,000 compounds, 1.2% hits; calls by dose curve; tested in HEK293 cells; further: nearly all actives have a fitted effect of over 50% in size
SARS PLpro yeast = qHTS of Yeast-based Assay for SARS-CoV PLP; Potency, µM (titrated, usually from 32.9 µM), most hits filed as activators; S. cerevisiae expressing SARS-CoV PLpro, growth rescue; 330,000 compounds, 0.19% hits; calls by dose curve; further: nearly all actives have a fitted effect of over 55% in size
FMDV inh = High Throughput Screening for Foot and Mouth Disease Virus Antivirals; FMDV antiviral cell-based qHTS; Potency, µM (titrated, usually from 57.9 µM), most hits filed as inhibitors; 410,000 compounds, 1.2% hits; AID 1159524, 2015; calls by dose curve; tested in HEK293T cells; further: read-out not given here; nearly all actives have a fitted effect of over 45% in size
HCMV antiviral = qHTS Assay for inhibitors of the human cytomegalovirus (HCMV); HFF cells, HCMV-luciferase reporter, 72 h; hits give low values; activity change, negative = inhibition, % at 57.5 µM; 410,000 compounds, 4.5% hits; in the data active means activity change below about -60%; inconclusive means no clear call, values can overlap the other calls; inactive means above about -39%
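Steps: HFFs plated, 16 h 37C; compounds added; HCMV-luciferase added to MOI 1 PFU/cell; 72 h 37C; OneGlo reagent, 5 min room temperature; luminescence read, normalized to controls.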
Of the large screens only hits and unclear results are named; the others gave an inactive call; ! = not active in a repeat.

O=C(NCC(=O)N1CCN(Cc2ccccc2)CC1)c1cc(Cl)cc([N+](=O)[O-])c1	HCV inh inconclusive, FMDV inh inconclusive, HCMV antiviral -86 (no result: Marburg entry inh, Lassa entry inh)
CCOC(=O)c1c(-c2ccccc2)oc2ccc(NS(=O)(=O)c3cc(C)c(C)cc3C)cc12	Marburg entry inh inconclusive (no result: HCV inh, SARS PLpro yeast)
CCOc1ccc(NC(=S)NC(=O)/C=C/c2ccc(Br)cc2)c([N+](=O)[O-])c1	Lassa entry inh 20.6µM
COc1ccc(NC(=O)c2cc(-c3ccccc3O)n[nH]2)cc1Cl	Marburg entry inh inconclusive
N#Cc1c(-c2ccccc2)c(C#N)c2nc3ccccc3n2c1N	Marburg entry inh inconclusive, HCV inh inconclusive, FMDV inh inconclusive
Cc1nc2ccccc2nc1OCC(=O)Nc1ccc2ccccc2c1	HCV inh inconclusive
COc1ccccc1N1CCN(c2nc3ccc(C)cc3nc2-n2nc(C)cc2C)CC1	none (no result: HCV inh, SARS PLpro yeast)
CCCCNC(=S)N/N=C/c1ccc(OCC(=O)Nc2c(C)cc(C)cc2C)c(OC)c1	Lassa entry inh inconclusive, HCMV antiviral inconclusive
Cc1nn(CC(=O)NCc2ccccc2Cl)c(=O)c2nn(-c3ccccc3)c(C)c12	none (no result: Marburg entry inh, HCV inh, SARS PLpro yeast)
CC(=O)Nc1ccc(Nc2cc(C)nc3c(-c4ccccc4)c(C)nn23)cc1	Marburg entry inh inconclusive, HCV inh inconclusive
O=C(Nc1ccc(Cl)cn1)C1CCCN(c2ncnc3c2nc2n3CCCCC2)C1 (stereo unspecified)	HCV inh inconclusive (no result: Marburg entry inh, Lassa entry inh)
CC(C)c1ccc(NC(=O)C2Cc3c(-c4cccc(F)c4)ccnc3O2)cc1 (stereo unspecified)	HCMV antiviral -76 (no result: Marburg entry inh, HCV inh, Lassa entry inh, SARS PLpro yeast)
CC1CN(S(=O)(=O)c2cccc(C(=O)OCc3cc(=O)oc4cc(O)ccc34)c2)CC(C)O1 (stereo unspecified)	Marburg entry inh inconclusive, HCV inh 10µM!, Lassa entry inh inconclusive, FMDV inh 22µM
CC(=O)N1CCc2cc(S(=O)(=O)CCC(=O)NCc3ccc(F)cc3)ccc21	HCMV antiviral -61 (no result: Marburg entry inh, Lassa entry inh)
CC(C)(C)OC(=O)N1CCC(C(=O)Nc2cccc(C(=O)NCCCCc3ccccc3)c2)CC1	HCV inh inconclusive, FMDV inh 18µM (no result: Marburg entry inh, Lassa entry inh, SARS PLpro yeast)
CCOC(=O)c1ccc(COc2ccc(C(C)C)cc2)o1	Marburg entry inh inconclusive, Lassa entry inh inconclusive
CN(CCCC(=O)Nc1ccc(OC(F)F)cc1)S(=O)(=O)c1ccc(F)cc1	HCV inh 11µM, FMDV inh inconclusive (no result: Lassa entry inh)
COc1ccc(CN(C)C(=O)c2ccc(NS(=O)(=O)c3ccc4[nH]c(=O)[nH]c4c3)cc2)c(OC)c1OC	none (no result: Marburg entry inh, Lassa entry inh)
N#CC(=C1CCCC1)c1nc(-c2ccccc2O)cs1	Marburg entry inh inconclusive, HCV inh inconclusive, Lassa entry inh 10µM (no result: HCMV antiviral)
CCOCCCNCc1cc(Br)ccc1OCc1ccccc1	Marburg entry inh inconclusive, HCV inh inconclusive
CCNc1ccc(C(=O)OCC(=O)NCc2ccc(C)cc2)cc1[N+](=O)[O-]	none
COc1cc2c(cc1NC(=O)COCC(=O)O)oc1ccccc12	HCMV antiviral inconclusive
Cc1ccc(-n2cc(C(=O)c3ccccc3O)cn2)cc1	Marburg entry inh inconclusive, Lassa entry inh 3.55µM
O=C1C=CC(=O)N1CCCCCCCCCCN1C(=O)C=CC1=O	Marburg entry inh inconclusive, HCV inh inconclusive, Lassa entry inh inconclusive, FMDV inh 20µM (no result: SARS PLpro yeast)
Cc1ccc(Oc2nc3c(C)cccn3c(=O)c2/C=C(\C#N)C(N)=O)cc1	Lassa entry inh inconclusive, FMDV inh 18µM
COc1cc(SC)ccc1C(=O)Nc1ccccc1	Marburg entry inh inconclusive, HCV inh inconclusive
CCn1c(-c2ccccc2F)nc2cc(NC(C)=O)cc(C(=O)N3CCCC3c3nccs3)c21 (stereo unspecified)	none (no result: Marburg entry inh, HCV inh, Lassa entry inh, SARS PLpro yeast, HCMV antiviral)
CC(C)NC(=O)[C@@H]1C[C@@H](Sc2ccccn2)CN1C1CCN(C)CC1	none (no result: Marburg entry inh, HCV inh, Lassa entry inh, SARS PLpro yeast, HCMV antiviral)
COc1cc(C(=O)N2C[C@@H]3CCC[C@H]2C3)ccc1OC1CCN(C(C)=O)CC1	none (no result: SARS PLpro yeast)
Cc1ccc(-n2nnc(-c3nsc(NC(=O)c4ccccc4C)n3)c2C)cc1Cl	HCMV antiviral -99 (no result: Marburg entry inh, HCV inh, SARS PLpro yeast)
COC(=O)c1cc2sccc2n1Cc1ccc(F)cc1Cl	none (no result: HCV inh, Lassa entry inh, SARS PLpro yeast)
O=C(NC(=S)Nc1ccc(CN2CCOCC2)cc1)c1ccc(-c2cccc(Cl)c2)o1	HCV inh 14µM, FMDV inh 35µM, HCMV antiviral inconclusive (no result: Marburg entry inh, Lassa entry inh)
